Laboratory results from PubChem BioAssay AID1259343 (VanderVen Lab, College of Veterinary Medicine, Cornell …, 2017).
In all, about 6,200 compounds went through this assay and about 2,900 (47%) were called active. So high a share suggests a set chosen from earlier hits. The list shows a part of the results. Values without a mark were called inactive. No stated cut-off is given here; in the data, active means inhibition above about 50%; inactive means the rest.

Experiment: Mycobacterium tuberculosis growth inhibition, primary screen (AID 1259343)
Settings: inhibition: at 10 µM, stronger effect = higher value; outcome: 10 uM

SMILES | inhibition
COc1ccc(NC(=O)c2ccc3c(c2)CCCC3)cn1 | 97.6% (active)
CNc1cc(C)nc(NCc2cc(C)cc3c(C)c(C)[nH]c23)n1 | 41.1%
COc1ccc2nc(-n3nc(C)cc3NC(C)=O)sc2c1 | 86% (active)
CC(C)(C)C(=O)C=c1[nH]c(=O)c(=Cc2c(F)c(F)c(F)c(F)c2F)s1 | 101% (active)
CCOCCSc1nnc(C)c2cnn(-c3ccc(C)c(C)c3)c12 | 51.4% (active)
O=C(CCl)N1CCC(Cc2ccccc2)CC1 | -0.35%
CC(C)(Cc1ccc2ccccc2c1)NC[C@@H](O)COc1cccc(Cl)c1C#N | 87.4% (active)
CC1CCCCC1Nc1ccc2nnc(C(F)(F)F)n2n1 (stereo unspecified) | 22.4%
COc1cccc(Nc2nc(C(N)COCc3ccccc3)cs2)n1 (stereo unspecified) | 64.3% (active)
COc1ccc(Oc2ccc(CNCc3ccc(C)s3)cn2)cc1 | 78.2% (active)
N=c1oc2c([N+](=O)[O-])cc(N3CCCCC3)cc2cc1-c1nc2ccccc2s1 | 5.54%
Cc1cc(NC(=O)c2cccc(C(F)(F)F)c2)n(-c2nc3c(c(=O)[nH]2)CCC3)n1 | 100% (active)
CC(=O)c1ccc(N2CCCC2)cc1OCc1cccc(C)c1 | 36.7%
N#CC(C(=O)COc1cc(F)ccc1F)c1nc2ccccc2s1 (stereo unspecified) | 91.5% (active)
O=C(NC1CCCCC1)c1c(O)nc2ccccn2c1=O | 42.4%
CCc1cc2c(=O)n(NC(=O)c3cccc(C)n3)cnc2s1 | 99.6% (active)
CN(C1CCCCC1)S(=O)(=O)c1ccc2ccccc2c1 | 38.7%
O=C(OCC(=O)N(C1CCCCC1)C1CCCCC1)c1ccc([N+](=O)[O-])o1 | -1.53%
CC(C)OC(=O)c1ccc(NC(=O)CCCC(=O)O)cc1 | 50.8% (active)
S=C(c1ccc(-c2ccc(Cl)c(Cl)c2)o1)N1CCOCC1 | 19.5%
NC(=S)NN=Cc1ccc(-c2nc3ccccc3s2)o1 | 67.3% (active)
OCC#Cc1csc(CN2CCN(c3nccc4ccccc34)CC2)c1 | 51.9% (active)
c1ccc(-c2cc(Sc3nnc(-c4ccncc4)o3)n3ncnc3n2)cc1 | 102% (active)
Cc1cccn2c(=O)c(C=NCCO)c(NCc3ccco3)nc12 | 45.5%
Clc1ccc(C2CN(Cc3cc(-c4ccccn4)no3)CCO2)cc1Cl (stereo unspecified) | 21%
CCCCCSc1n[nH]c(-c2ccc(C)cc2)n1 | 84.7% (active)

SMILES | inhibition
Clc1ccc(C2CC(c3ccc(Cl)cc3)n3ncnc3N2)cc1 (stereo unspecified) | -10.5%
CC(C)c1cc(=O)[nH]c(-n2nc(-c3cccs3)cc2N)n1 | 1.53%
O=C1C(=Cc2cccs2)CCC1=Cc1cccs1 | 103% (active)
COCc1ccc(CN2CCC(C(=O)Nc3cccc(-c4cccc(Cl)c4)c3)CC2)o1 | 62.3% (active)
CCOc1ccc(NC(=O)CSc2nc(=O)n3ccccc3n2)cc1 | 2.8%
CC(C)c1nnc2sc(C3CCc4ccccc4C3)nn12 (stereo unspecified) | 43.3%
CCN=c1scc(-c2ccco2)n1N=Cc1ccc2c(c1)OCO2 | 23.9%
O=C(Nc1ccc(-n2cccn2)nc1)C1CCCC(C(F)(F)F)C1 (stereo unspecified) | 7.71%
Cc1ccc(C2=CCN(Cc3nc4ccsc4c(=O)[nH]3)CC2)cc1 | 94.7% (active)
Cc1cc(NC(=O)c2cc(Cl)ccc2Cl)n(-c2nc3c(c(=O)[nH]2)CCC3)n1 | 37.1%
CCOC(=O)c1nn(-c2ccccc2)c(=O)c2c(NC(=O)CCCCl)scc12 | 61.2% (active)
CCC(CNC(=O)/C=C/c1sccc1C)c1ccccc1 (stereo unspecified) | 28.2%
Cc1cc(C(=O)NC(C)Cc2ccc(Br)cc2)on1 (stereo unspecified) | 55.5% (active)
O=C(Nc1ccc(-c2cscn2)cc1)C1CCCN(Cc2ccon2)C1 (stereo unspecified) | inactive
c1coc(-c2cc(CSc3nnc(Cc4cccs4)n3C3CC3)no2)c1 | -54.4%
c1ccc2[nH]c(-c3ccc(OCc4nc(CC5CC5)no4)cc3)nc2c1 | 10.7%
FC(F)(F)CCc1ccnc(NCC2COc3ccccc3O2)n1 (stereo unspecified) | 24.3%
CC(OC(=O)c1ccc(OCC2CCCO2)cc1)C(=O)Nc1nc(-c2ccc(F)c(F)c2)cs1 (stereo unspecified) | 100% (active)
O=C(Nc1sc2c(c1C(=O)O)CCCC2)c1cccnc1 | 70.5% (active)
CC1NC(=S)N(c2ccc(-c3cn4ccsc4n3)cc2)C1=O (stereo unspecified) | 46.5%
COCCCn1c(-c2ccc(C)cc2)nc2oc3ccccc3c(=O)c2c1=O | 9.29%
COc1ccc(C(C)NC(=O)Cc2ccccc2Cl)cc1F (stereo unspecified) | 74.1% (active)
c1cnc2c(c1)ccc1cccnc12 | 95.2% (active)
COc1ccc(-c2nnc(C(C)Nc3cccc4c3CCCC4)o2)cc1 (stereo unspecified) | 67.9% (active)
Cc1cc(C2=NNC(=NC3CC3)SC2)c(C)n1-c1ccccc1F | 95.9% (active)
Cc1nc2ccc(N)cc2s1 | 94.6% (active)

SMILES | inhibition
C=CCN=c1scc(-c2ccccc2)n1N=Cc1ccccn1 | 20.3%
O=C(NCCCc1ccccc1)c1cc(=O)c(OCc2ccc(F)cc2)co1 | 99.9% (active)
CCc1ccc(CCOc2ccc(CC3SC(=O)NC3=O)cc2)nc1 (stereo unspecified) | 38.2%
Cc1cccc(OCC(=O)NC(C)c2cc3ccccc3o2)c1C (stereo unspecified) | 83.5% (active)
O=C(NCc1ccccc1F)C(C1CCCC1)N1CCN(C(=O)c2ccc(C(F)(F)F)cc2)CC1 (stereo unspecified) | -35.5%
CCN(CC)CCNC(=O)c1cc(NC(=O)Nc2cccc(Br)c2)ccc1N1CCCCC1 | 39.5%
CC(C)c1cc(C(=O)NC2CCN(c3cccc(F)c3)CC2)n[nH]1 | 41.4%
O=C(Cc1noc(C2CC2c2ccc(Cl)cc2)n1)NC1CCCC1 (stereo unspecified) | 91.9% (active)
CCOc1ccc(N2C(=O)C3N=NN(Cc4cc(C(=O)OC)ccc4OC)C3C2=O)cc1 (stereo unspecified) | -31.4%
CC(=O)N1CCC(NS(=O)(=O)c2ccc3c(c2)CCCC3)CC1 | 86.8% (active)
O=C(O)COc1ccc2cc(Br)ccc2c1 | 78.5% (active)
Cc1[nH]c2ccccc2c1N=Nc1ccc2c(c1)OCO2 | 89.7% (active)
Cc1cc(C(=O)N2CCC(C(=O)Nc3ccc(Oc4ccccc4F)cc3)CC2)c(C)o1 | inactive
CCOc1ccc(Br)cc1S(=O)(=O)Oc1cccc2c1OC(C)(C)C2 | 23.4%
Cc1cc(C)c(S(=O)(=O)Nc2nc(C(F)(F)F)cs2)c(C)c1 | 78.7% (active)
CCn1cc(CN2CCC(C(=O)Nc3ccc(Oc4ccccc4F)cc3)CC2)cn1 | inactive
Cc1cnc(C(=O)NCCc2ccccc2C)cn1 | 94.4% (active)
O=C(Nc1ccc(Oc2ccccc2F)cc1)C1CCN(C(=O)C2CC23CCC3)CC1 (stereo unspecified) | 91.3% (active)
O=C(NCC1COc2ccccc2O1)N1CCN(c2ccc(F)cc2)CC1 (stereo unspecified) | 26.7%
CN(Cc1ccc(-c2ccc(Cl)cc2)o1)C(=O)CCl | 90.9% (active)
O=C(COc1ccc(F)cc1)NCc1csc(Br)c1 | -34.9%
O=C(CCc1cccs1)N1CCN(CC2CCCO2)CC1 (stereo unspecified) | -26.7%
CNC(=O)COc1ccc(Oc2ccc(C)cc2)cc1 | 25.8%
CCC1CCc2c(sc3nc[nH]c(=O)c23)C1 (stereo unspecified) | 51.2% (active)
CCOCCCNC(=O)NC(=O)CSc1nnc(Nc2ccc(C)cc2)s1 | 83% (active)
NC(=O)c1ccc(CSCc2cccc(F)c2)cc1 | 19.5%

SMILES | inhibition
CCc1ccc(S(=O)(=O)Nc2cccc(-c3nc4cccnc4s3)c2C)s1 | 62.5% (active)
C=CCc1ccc(OCCCCn2cnc3ccccc32)c(OC)c1 | 61.1% (active)
COc1cc(C(=O)Nc2ccc(-c3cnco3)cc2)ccc1C | 49.6%
CC(C)SCC(=O)Nc1cnc2ccccc2c1 | 92.9% (active)
Cc1noc(CN(C)C(=O)c2cc(C(C)C)no2)n1 | -37.1%
CN(C)C(CNc1ccc(S(C)(=O)=O)cc1[N+](=O)[O-])c1ccco1 (stereo unspecified) | -2.26%
COc1cccc(-n2cc(CN(C)Cc3cccc4nonc34)cn2)c1 | 83.4% (active)
C=CCn1c(SCC(=O)NC(=O)NC)nnc1-c1ccncc1 | -1.24%
Oc1cccc(/C=N\Nc2cc(N3CCCC3)nc(N3CCCC3)n2)c1 | 14%
Cc1ccc(-n2nc(C)c3c(=O)c(C(=O)N4c5ccccc5CC4C)c[nH]c32)cc1 (stereo unspecified) | 54.2% (active)
Cc1cc(NC(=O)C23CC4CC(CC(C4)C2)C3)n(-c2nc(C)c(C)c(=O)[nH]2)n1 | 14.6%
O=C(CC1CCCC1)N1CC=C(c2ccc(O)cc2)CC1 | 41%
OC(c1ccc(Cl)c(Cl)c1)c1ncc(-c2cccc(F)c2)[nH]1 (stereo unspecified) | 23.7%
COc1ccc([C@@H]2CC(=O)c3c(O)cc(O)cc3O2)cc1O | 67.2% (active)
COc1ccc(-c2nc(Nc3ccc(F)cc3)c3ccccc3n2)cc1 | 26.9%
CCN1CCN(c2cc3c(cc2F)c(=O)c(C(=O)O)cn3C2CC2)CC1 | 99.3% (active)
C=CCN(C(=O)c1ccc(-c2ccc3c(c2)OCCO3)s1)C1CCCCC1 | 45.7%
O=c1c(Cl)c(Cl)cnn1Cc1cc(-c2cccs2)on1 | 99.8% (active)
O=C(C=Cc1cccs1)NC1CCCCCC1 | 61.3% (active)
CC(NC(=O)CC1C=CCC1)c1ccc(C(F)(F)F)cc1 (stereo unspecified) | 12.8%
COc1ccc(OCCNc2ccccc2-c2nn[nH]n2)cc1 | 22.1%
CCOC(=O)c1cccc(NC(=O)NC/C=C(\C)CCC=C(C)C)c1 | 88.1% (active)
Brc1cccc(N2CCC(CNc3ncccn3)C2)c1 (stereo unspecified) | 90.2% (active)
